Results reported in PubChem BioAssay (NCATS).
Results filed as inconclusive are left out. Active and inactive are the calls of the source. Calls follow the shape of the dose curve; as a rule, active = well fitted inhibition curve with a large enough effect; inconclusive = small, poorly fitted or top-dose-only effect; inactive = no such curve, though single readings can be large or run the other way.

Test: HTS Assay for Allosteric Antagonists of the Human D2 Dopamine Receptor: Hit Validation in HTRF (AID 624455);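 also: stable D1 dopamine receptor cell line scored for blocking the D1 response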
Conditions: Cells stably expressing D1 dopamine receptor, inhibition mode; series mostly up to 46.1 µM; activity, negative = inhibition: at the top concentration
Description: Dopamine receptors (DARs) are involved in the etiology and/or therapy of a number of neuropsychiatric and endocrine disorders. For instance, all receptor-based antiparkinsonian drugs work via stimulating the D2 DAR subtype whereas all FDA-approved antipsychotic agents are antagonists of this receptor. […] There are three different types of allosteric modulators that we are seeking, two of which will stimulate or augment receptor signaling, allosteric agonists and potentiators, while the third, allosteric antagonists, will attenuate receptor signaling. The present primary screening assay measures compound antagonism after an EC80 addition of dopamine by tracking calcium flux in a […], inducible Hek293 Trex D2 cell line. This assay measures activity of the hits in the D1 HTRF assay.
NIH Chemical Genomics Center [NCGC]
NIH Molecular Libraries Probe Centers Network [MLPCN]
Assay Submitter (PI): David Sibley
Cells stably expressing the D1 dopamine receptor will be run in an HTRF assay and compounds will be examined for the ability to inhibit the D1 mediated response.
% is scaled to controls: 0 for no effect and ±100 for the full control effect; potency is read from the fitted curve at half-maximal effect.

Row | Structure (SMILES) | activity, negative = inhibition | Potency
1 | Cc1cccc(C)c1OCC(N)C(C)C (stereo not given) | 0.873% (inactive) | –
2 | NC1(C(=O)O)CCCCC1 | -5.59% (inactive) | –
3 | Cc1ccc([N+](=O)[O-])cc1S(=O)(=O)N(C)C | -3.79% (inactive) | –
4 | CC(C)Cn1c(=O)n(C)c(=O)c2[nH]cnc21 | -8.46% (inactive) | –
5 | O=c1ccc2c(OCCCCc3ccccc3)c3ccoc3cc2o1 | 1.4% (inactive) | –
6 | CN(C)C(=O)/N=N/C(=O)N(C)C | 3.93% (inactive) | –
7 | CC(C)C[C@H](NC(=O)C1OC1C(=O)O)C(=O)NCCCCN=C(N)N (stereo not given in full) | -1.83% (inactive) | –
8 | CCCCOc1cc(CC2CNC(=O)N2)ccc1OC (stereo not given) | -5.77% (inactive) | –
9 | CO/N=C(\C(=O)N[C@@H]1C(=O)N2C(C(=O)O)=C(CSc3nc(=O)c(O)nn3C)CSC12)c1csc(N)n1 (stereo not given in full) | -1.71% (inactive) | –
10 | COc1ccc2c(c1)c(CC(=O)O)c(C)n2C(=O)c1ccccc1 | -0.767% (inactive) | –
11 | CCc1ccc2c(-c3cccc(Cl)c3)nc(=O)n(CC)c2n1 | -2.35% (inactive) | –
12 | Brc1c(Br)c(Br)c2[nH]cnc2c1Br | -2.13% (inactive) | –
13 | NC1CCN(O)C1=O (stereo not given) | 1.14% (inactive) | –
14 | NC(N)=[N+]1CCc2ccccc2C1 | -0.26% (inactive) | –
15 | CCN(c1nc(N)c(C(=O)N=C(N)N)nc1Cl)C(C)C | 4.58% (inactive) | –
16 | CCCCOC(=O)NS(=O)(=O)c1sc(CC(C)C)cc1-c1ccc(Cn2c(CC)nc3c(C)cc(C)nc32)cc1 | 7.52% (inactive) | –
17 | Nc1nc2[nH]c(=O)cnc2c(=O)[nH]1 | -1.18% (inactive) | –
18 | CC(=O)N[C@@H](Cc1c[nH]c2ccccc12)C(=O)OCc1cc(C(F)(F)F)cc(C(F)(F)F)c1 | -1.67% (inactive) | –
19 | Nc1ncnc2c1nc(Br)n2C1OC2COP(=O)(O)O[C@@H]2C1O (stereo not given in full) | – | 11.6 µM (active)
20 | O=C(O)C1CN(CCCP(=O)(O)O)CCN1 (stereo not given) | -8.76% (inactive) | –

Row | Structure (SMILES) | activity, negative = inhibition | Potency
21 | CCCC[C@@]1(C2CCCC2)Cc2cc(OCC(=O)O)c(Cl)c(Cl)c2C1=O | 3.37% (inactive) | –
22 | COC1(C2=NCCN2)COc2ccccc2O1 (stereo not given) | -2.13% (inactive) | –
23 | CCCCCCCCCCCCCCSCC(=O)O | -2.34% (inactive) | –
24 | NC(=Nc1ccccc1)NC(=O)c1nc(Cl)c(N)nc1N | 9.09% (inactive) | –
25 | C[C@@H](NCCc1ccc(O)cc1)[C@@H](O)c1ccc(O)cc1 | -3.17% (inactive) | –
26 | Cn1c(=O)c2[nH]c(C3CCCC3)nc2n(C)c1=O | 9.22% (inactive) | –
27 | C=C1C(=O)O[C@@H]2[C@H]3O[C@]3(C)CCC=C(C)CC[C@@H]12 | 6.43% (inactive) | –
28 | N=C(N)c1ccccc1 | 3.62% (inactive) | –
29 | Cn1c(=O)[nH]c2ncn(C)c2c1=O | -6.58% (inactive) | –
30 | CC1C(=O)N(C)C(=O)c2nc[nH]c21 (stereo not given) | -11.8% (inactive) | –
31 | NC(N)=N[C@@H](CCC(=O)O)C(=O)O | -7.71% (inactive) | –
32 | C/C(=C\c1ccc(C(=O)O)cc1)c1ccc2c(c1)C(C)(C)CCC2(C)C | -9.07% (inactive) | –
33 | Fc1ccc(CN(C2=NCCN2)c2c(Cl)cccc2Cl)cc1 | 3.35% (inactive) | –
34 | COc1cc([C@@H]2c3cc4c(cc3[C@H](O)C3COC(=O)[C@@H]32)OCO4)cc(OC)c1OC (stereo not given in full) | -3.38% (inactive) | –
35 | O=c1onc2n1-c1cc(Br)ccc1OC2 | -0.743% (inactive) | –
36 | CSC(=N)N | 4.69% (inactive) | –
37 | O=[N+]([O-])c1cccc2cn[nH]c12 | 2.61% (inactive) | –
38 | CN1CCN(c2nc3cc(C(F)(F)F)ccc3n3cccc23)CC1 | -4.27% (inactive) | –
39 | CCN(CC)CCOC(=O)c1cc(Cl)c(N)cc1OC | -1.67% (inactive) | –
40 | NC(=O)CC[C@H](N)C(=O)O | 3.89% (inactive) | –
